PubChem BioAssay (EPA / NIEHS)
Where a structure was tested more than once in an assay, its records may differ in their call. Active and inactive are the calls of the source. Rule for the calls: active = hit-call score of the fitted dose curve at least 0.9, where 1 is the maximum; inactive = score below 0.9.

How the values were obtained:
[1] = ATG_E_Box_CIS: Attagene CIS-FACTORIAL HepG2 Assay for human Enhancer Box (E-box) (AID 2282936); settings: HepG2 E-box cis-reporter transcription, actives raise or lower the signal
Summary of the method: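 In this cell-based setup, HepG2 cells bearing transfected promoter-driven reporter units were exposed to chemicals for 24 h; reporter transcripts were amplified, 6-FAM-labelled, cut with HpaI and sized by capillary electrophoresis.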

[2] = ATG_M_61_CIS: Attagene CIS-FACTORIAL HepG2 Assay for M61 Transcription Factor (Internal Marker) (AID 2282937); settings: HepG2 Attagene CIS-FACTORIAL M61 internal marker reporter; actives raise or lower the signal
Summary of the method: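 Background-control endpoint: HepG2 cells with cis-regulated reporter constructs, 24 h exposure, reporter mRNA detected via fluorescent primer extension and capillary electrophoresis; values from bidirectional fitting with DMSO baseline.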

[3] = ATG_EGR_CIS: Attagene CIS-FACTORIAL HepG2 Assay for human Early Growth Response 1 (EGR1) (AID 2282938); settings: HepG2 Attagene CIS-FACTORIAL EGR reporter mRNA; actives raise or lower the signal
Summary of the method: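 Endpoint derived by bidirectional fitting versus DMSO vehicle. Method: cis-promoter reporter units transfected into HepG2, 24 h dosing, RNA isolation, RT-PCR with 6-FAM primer extension and HpaI digestion, then capillary electrophoresis fluorescence detection.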

[4] = ATG_M_19_CIS: Attagene CIS-FACTORIAL HepG2 Assay for M19 Transcription Factor (Internal Marker) (AID 2282939); settings: HepG2 Attagene CIS-FACTORIAL M19 internal marker reporter; actives raise or lower the signal
Summary of the method: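 Background-control endpoint from a multiplexed HepG2 reporter panel. Cells carrying cis-regulated reporter constructs are treated 24 h, then reporter transcripts are amplified, fluorescently labelled and sized by capillary electrophoresis. DMSO defines baseline.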

[5] = ATG_Ets_CIS: Attagene CIS-FACTORIAL HepG2 Assay for human Erythroblast Transformation Specific (ETS) (AID 2282941); settings: HepG2 ETS cis-reporter transcription, actives raise or lower the signal
Summary of the method: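 Endogenous transcription factor activity read as reporter mRNA via RT-PCR and capillary electrophoresis, with gain or loss fitted bidirectionally against DMSO. Human HepG2 liver cells, transiently transfected CIS reporter constructs, 24 h exposure.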

[6] = target: Hepatocyte nuclear factor 3-beta (Homo sapiens) (UniProt Q9Y261); test: ATG_FoxA2_CIS: Attagene CIS-FACTORIAL HepG2 Assay for human Forkhead box A2 (FOXA2) (AID 2282942); settings: HepG2 cis-reporter transcription factor activity, 24 h; actives raise or lower the signal
Summary of the method: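 Measured: reporter mRNA induction or loss in HepG2 transiently carrying multiple cis-regulated reporter units, 24 h after dosing. Quantified by RT-PCR plus capillary electrophoresis, normalised to DMSO.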

[7] = ATG_FoxO_CIS: Attagene CIS-FACTORIAL HepG2 Assay for human Forkhead box O (FoxO) (AID 2282943); settings: HepG2 Attagene cis-reporter, FoxO element, mRNA; actives raise or lower the signal
Summary of the method: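 Transfected HepG2 reporter cells exposed to test chemical for 24 h; reporter RNA measured by reverse transcription, PCR and fluorescent capillary electrophoresis; curves fitted for increases and decreases against DMSO.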

[8] = ATG_GATA_CIS: Attagene CIS-FACTORIAL HepG2 Assay for human GATA Binding Protein (AID 2282944); settings: HepG2 GATA cis-element reporter, Attagene multiplex mRNA; actives raise or lower the signal
Summary of the method: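 Endogenous transcription factor activity was captured through cis-promoter-driven reporters in transfected HepG2 cells. After 24 h exposure, reporter transcripts were quantified by RT-PCR with fluorescent capillary electrophoresis, and responses fitted both directions against DMSO.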

[9] = ATG_GLI_CIS: Attagene CIS-FACTORIAL HepG2 Assay for human Zinc Finger Protein GLI1 (AID 2282945); settings: HepG2, Attagene cis-factorial reporter mRNA, GLI element; actives raise or lower the signal
Summary of the method: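 Transiently transfected HepG2 cells report endogenous transcription factor activity via cis-element-driven reporter units. After 24 h compound exposure, reporter mRNA was measured by RT-PCR with capillary electrophoresis; bidirectional fitting against DMSO baseline.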

[10] = ATG_GRE_CIS: Attagene CIS-FACTORIAL HepG2 Assay for human Glucocorticoid Response Elements (GRE) (AID 2282947); settings: HepG2 GRE cis-reporter, Attagene multiplex mRNA; actives raise or lower the signal
Summary of the method: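 Fluorescence intensity of reporter-specific cDNA fragments, separated by capillary electrophoresis, provides the signal. Constructs carry cis-regulating promoters in transiently transfected HepG2 liver cells; 24 h incubation; fitting is bidirectional against DMSO.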

[11] = ATG_ISRE_CIS: Attagene CIS-FACTORIAL HepG2 Assay for human Interferon Regulatory Factor 1 (IRF1) binding to an Interferon-Stimulated Response Element (ISRE) (AID 2282948); settings: HepG2 ISRE cis-reporter (Attagene), mRNA transcription readout; actives raise or lower the signal
Summary of the method: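 Endogenous transcription factor activity read as reporter transcript abundance via RT-PCR and capillary electrophoresis. HepG2 cells transiently transfected, 24 h chemical exposure. Gain or loss fitted against DMSO baseline.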

[12] = ATG_M_06_CIS: Attagene CIS-FACTORIAL HepG2 Assay for M06 Transcription Factor (Internal Marker) (AID 2282950); settings: HepG2 Attagene CIS-FACTORIAL M06 internal marker reporter; actives raise or lower the signal
Summary of the method: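 Steps: transfect HepG2 with multiplexed cis-element reporter constructs; dose chemical 24 h; extract RNA with DNase treatment; reverse-transcribe, PCR-amplify, 6-FAM label, HpaI digest; separate fragments by capillary electrophoresis. Activity fitted both directions versus DMSO.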

[13] = target: Hypoxia-inducible factor 1-alpha (Homo sapiens) (UniProt Q16665); test: ATG_HIF1a_CIS: Attagene CIS-FACTORIAL HepG2 Assay for human Hypoxia Inducible Factor 1 (HIF1A) (AID 2282951); settings: HepG2 Attagene cis-factorial HIF1a reporter transcription; actives raise or lower the signal
Summary of the method: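 Dosed 24 h, transfected HepG2 cells yielded total RNA whose reporter transcripts were RT-PCR-amplified and sized by capillary electrophoresis using fluorescent labelling; DMSO defined baseline, with gain and loss of signal both fitted.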

[14] = target: Hepatocyte nuclear factor 6 (Homo sapiens) (UniProt Q9UBC0); test: ATG_HNF6_CIS: Attagene CIS-FACTORIAL HepG2 Assay for human Hepatocyte Nuclear Factor 6 (HNF6) (AID 2282952); settings: HepG2 Attagene cis-factorial HNF6 reporter transcription; actives raise or lower the signal
Summary of the method: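 Endogenous factor activity read in transiently transfected HepG2 via promoter-regulated reporter transcripts. RNA harvested 24 h post-dosing, reverse-transcribed, PCR-amplified, FAM-labelled, HpaI-digested and resolved by capillary electrophoresis; fitted in both directions against DMSO.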

[15] = target: Heat shock factor protein 1 (Homo sapiens) (UniProt Q00613); test: ATG_HSE_CIS: Attagene CIS-FACTORIAL HepG2 Assay for human Heat Shock Transcription Factor 1 (HSE) (AID 2282953); settings: HepG2 HSE cis-reporter, Attagene RNA transcription; actives raise or lower the signal
Summary of the method: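 Cells were transfected with cis-element-driven reporter constructs, dosed for 24 h, then total RNA was reverse-transcribed and reporter cDNA amplified, FAM-labelled and digested with HpaI. Fragments were resolved by capillary electrophoresis; gain or loss was fitted against DMSO.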

[16] = ATG_MRE_CIS: Attagene CIS-FACTORIAL HepG2 Assay for human Metal Responsive Element (MRE) (AID 2282954); settings: HepG2 MRE cis-reporter transcription, Attagene multiplex; actives raise or lower the signal
Summary of the method: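 Measured here is mRNA induction from an MRE cis-element reporter in HepG2 after 24 h, quantified by fluorescence of labelled RT-PCR products on capillary electrophoresis; gain- and loss-of-signal fits use DMSO as baseline.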

[17] = ATG_PBREM_CIS: Attagene CIS-FACTORIAL HepG2 Assay for human Phenobarbital-responsive Enhancer Module (PBREM) (AID 2282955); settings: HepG2 PBREM cis-reporter, Attagene multiplexed transcription; actives raise or lower the signal
Summary of the method: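 Transfected liver-derived HepG2 cells exposed 24 h; PBREM reporter transcript quantified via RT-PCR and capillary electrophoresis, with activity in either direction referenced to DMSO.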

[18] = ATG_M_32_CIS: Attagene CIS-FACTORIAL HepG2 Assay for M32 Transcription Factor (Internal Marker) (AID 2282949); settings: HepG2 Attagene cis-factorial M32 reporter, mRNA; actives raise or lower the signal;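 note: background control marker of the multiplexed CIS panel rather than a real target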
Summary of the method: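 HepG2 transfectants (cis-regulated reporter transcription units) dosed 24 h. Reporter mRNA by RT-PCR plus CE, analysed as gain or loss relative to DMSO.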

Measured: AC50

Chain of Hypoxia-inducible factor 1-alpha (Homo sapiens) (Q16665 whole entry, looked up): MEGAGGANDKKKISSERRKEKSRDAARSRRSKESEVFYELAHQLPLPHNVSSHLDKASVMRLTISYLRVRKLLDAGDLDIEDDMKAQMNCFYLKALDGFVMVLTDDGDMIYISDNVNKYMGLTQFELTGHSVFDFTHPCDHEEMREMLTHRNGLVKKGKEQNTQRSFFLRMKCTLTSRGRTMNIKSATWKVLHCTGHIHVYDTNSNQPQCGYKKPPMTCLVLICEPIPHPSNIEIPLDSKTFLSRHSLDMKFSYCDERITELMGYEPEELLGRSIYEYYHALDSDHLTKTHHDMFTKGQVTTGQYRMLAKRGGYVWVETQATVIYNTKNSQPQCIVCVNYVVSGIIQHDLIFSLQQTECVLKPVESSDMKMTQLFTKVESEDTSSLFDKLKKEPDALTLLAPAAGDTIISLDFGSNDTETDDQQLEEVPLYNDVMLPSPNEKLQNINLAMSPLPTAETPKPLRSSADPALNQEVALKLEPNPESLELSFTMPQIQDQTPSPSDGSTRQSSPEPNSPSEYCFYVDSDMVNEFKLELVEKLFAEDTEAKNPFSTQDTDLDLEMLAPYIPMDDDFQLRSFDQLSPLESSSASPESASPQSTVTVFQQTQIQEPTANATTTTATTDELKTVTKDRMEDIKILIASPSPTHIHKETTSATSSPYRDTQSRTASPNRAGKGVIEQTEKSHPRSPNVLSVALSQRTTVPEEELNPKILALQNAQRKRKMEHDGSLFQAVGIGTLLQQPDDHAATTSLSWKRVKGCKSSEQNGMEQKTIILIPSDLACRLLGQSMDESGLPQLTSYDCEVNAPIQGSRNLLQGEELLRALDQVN
Chain of Heat shock factor protein 1 (Homo sapiens) (Q00613 whole entry, looked up, the tested form may be a part): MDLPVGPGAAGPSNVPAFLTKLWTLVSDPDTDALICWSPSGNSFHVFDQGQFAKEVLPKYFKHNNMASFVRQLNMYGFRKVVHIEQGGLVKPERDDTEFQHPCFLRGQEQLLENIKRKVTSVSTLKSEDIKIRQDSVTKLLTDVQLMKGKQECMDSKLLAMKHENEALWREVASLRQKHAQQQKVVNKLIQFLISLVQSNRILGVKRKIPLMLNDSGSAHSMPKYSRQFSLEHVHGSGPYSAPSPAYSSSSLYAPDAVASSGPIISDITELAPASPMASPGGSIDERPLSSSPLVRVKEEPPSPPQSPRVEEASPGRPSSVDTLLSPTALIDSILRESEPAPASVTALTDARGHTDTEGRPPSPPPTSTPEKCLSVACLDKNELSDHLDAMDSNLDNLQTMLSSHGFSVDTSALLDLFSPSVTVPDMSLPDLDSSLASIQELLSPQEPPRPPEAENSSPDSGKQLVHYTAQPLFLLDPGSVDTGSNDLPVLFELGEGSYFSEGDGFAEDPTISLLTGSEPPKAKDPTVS
Chain of Hepatocyte nuclear factor 6 (Homo sapiens) (Q9UBC0 whole entry, looked up): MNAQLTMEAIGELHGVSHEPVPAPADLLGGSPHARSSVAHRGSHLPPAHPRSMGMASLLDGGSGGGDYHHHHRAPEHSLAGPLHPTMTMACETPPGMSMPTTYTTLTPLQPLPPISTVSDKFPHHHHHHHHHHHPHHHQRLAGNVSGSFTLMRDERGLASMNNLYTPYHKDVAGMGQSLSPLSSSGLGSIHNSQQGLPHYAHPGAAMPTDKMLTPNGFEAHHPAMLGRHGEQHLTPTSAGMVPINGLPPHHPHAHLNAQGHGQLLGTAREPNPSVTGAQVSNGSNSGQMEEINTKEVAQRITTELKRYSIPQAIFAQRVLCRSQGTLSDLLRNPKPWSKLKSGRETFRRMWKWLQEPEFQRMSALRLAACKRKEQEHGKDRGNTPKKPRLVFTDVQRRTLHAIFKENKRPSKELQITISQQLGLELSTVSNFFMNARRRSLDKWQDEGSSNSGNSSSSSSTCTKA
Chain of Hepatocyte nuclear factor 3-beta (Homo sapiens) (Q9Y261 whole entry, looked up): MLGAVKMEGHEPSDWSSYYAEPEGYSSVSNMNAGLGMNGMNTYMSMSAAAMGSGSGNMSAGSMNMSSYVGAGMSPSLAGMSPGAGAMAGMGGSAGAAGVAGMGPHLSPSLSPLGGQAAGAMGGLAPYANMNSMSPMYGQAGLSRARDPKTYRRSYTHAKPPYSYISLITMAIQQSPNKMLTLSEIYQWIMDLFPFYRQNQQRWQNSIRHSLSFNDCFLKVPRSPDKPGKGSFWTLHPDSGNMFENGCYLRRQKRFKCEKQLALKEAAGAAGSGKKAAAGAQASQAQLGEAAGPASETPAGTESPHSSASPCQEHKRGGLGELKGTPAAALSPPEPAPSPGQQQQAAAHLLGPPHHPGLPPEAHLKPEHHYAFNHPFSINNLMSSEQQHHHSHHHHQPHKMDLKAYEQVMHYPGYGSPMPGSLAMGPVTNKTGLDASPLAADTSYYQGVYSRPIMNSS

N[C@@H](Cc1c[nH]c2ccccc12)C(=O)O
active: [13] 27.3 µM
not listed: [17] | [18]
inactive: all other assays above

CC(=O)CC(c1ccccc1)c1c(O)c2ccccc2oc1=O (centres undefined)
not listed: [10] | [15] | [17] | [18]
inactive: all other assays above

CO[C@@H]1COCC[C@@H]1N[C@@H]1CC[C@@](C(=O)N2CCc3ncc(C(F)(F)F)cc3C2)(C(C)C)C1
not listed: [16] | [18]
inactive: all other assays above

CC(N)=O
inactive: [1] | [2] | [3] | [4] | [5] | [6] | [7] | [8] | [9] | [10] | [11] | [12] | [14] | [15]
active: [15] 133 µM

C#CC(O)C(CC)CCCC (centres undefined)
active: [8] 168 µM | [18] 157 µM | [14] 144 µM
not listed: [16]
inactive: all other assays above

CCc1cc(C2=C(C(=O)O)N(c3ccccc3C(F)(F)F)S(=O)(=O)c3ccccc32)cc2c1OCO2
active: [11] 149 µM | [15] 154 µM | [17] 19.8 µM
not listed: [16] | [18]
inactive: all other assays above

O=NO
not listed: [10] | [16] | [18]
inactive: all other assays above

COC(=O)[C@H]1[C@H]2C[C@@H]3c4[nH]c5cc(OC)ccc5c4CCN3C[C@H]2C[C@@H](OC(=O)c2cc(OC)c(OC)c(OC)c2)[C@@H]1OC
active: [1] 51.6 µM | [3] 8.83 µM
not listed: [13] | [16] | [17]
inactive: all other assays above
